The full data set covers some 7,900 targets. This sample favours those with a hit. About 0.6% of all pairs of compound and target were hits. Unmarked numbers belong to inactive results.
Tests used:
Assay in all cases: log2 fold change, soluble protein after heating vs DMSO (PISA); higher = thermal stabilisation; K562 cells, 10 uM, 30 min; active = over 0.2 and 3.5 SD of the protein, either way, in both replicates (recomputed)
bafetinib = compound: Cc1ccc(NC(=O)c2ccc(CN3CC[C@H](N(C)C)C3)c(C(F)(F)F)c2)cc1Nc1nccc(-c2cncnc2)n1 [bafetinib]
In short: (§1)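 Values are thermal stability changes relative to control samples and are taken from duplicates. They are stated as log2 fold changes. Before quantification by TMTpro 16plex LC-MS/MS with equalised channel sums, K562 cells at 2×10^6 cells/mL were treated with 10 μM compound for 30 min, heated in aliquots for 3 min across 48°C-58°C, pooled, extracted in PBS with 0.5% NP-40 at 4°C, and centrifuged at 21,000xg for 90 min to give the soluble supernatant.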

[1] = compound: Cc1cccc(CC(=O)N2CCc3c2ccc(-c2cn(C)c4ncnc(N)c24)c3F)n1
In short: as §1

nilotinib = compound: Cc1cn(-c2cc(NC(=O)c3ccc(C)c(Nc4nccc(-c5cccnc5)n4)c3)cc(C(F)(F)F)c2)cn1 [nilotinib]
In short: as §1

[2] = compound: Cc1nc(Nc2n[nH]c3c2CN(C(=O)N[C@H](CN(C)C)c2ccccc2)C3(C)C)c2sccc2n1
In short: as §1

dasatinib = compound: Cc1nc(Nc2ncc(C(=O)Nc3c(C)cccc3Cl)s2)cc(N2CCN(CCO)CC2)n1 [dasatinib]
In short: as §1

[3] = compound: Cc1ncc(-c2ccnc(Nc3ccc(S(C)(=O)=O)cc3)n2)n1C(C)C
In short: as §1

[4] = compound: Cn1cc(-c2ccc3c(c2)CCN3C(=O)Cc2cccc(C(F)(F)F)c2)c2c(N)ncnc21
In short: as §1

[5] = compound: Cn1cc(-c2ccc3nnc(C(F)(F)c4ccc5ncccc5c4)n3n2)cn1
In short: as §1

tipifarnib = compound: Cn1cncc1[C@@](N)(c1ccc(Cl)cc1)c1ccc2c(c1)c(-c1cccc(Cl)c1)cc(=O)n2C [tipifarnib]
In short: as §1

mubritinib = compound: FC(F)(F)c1ccc(/C=C/c2nc(COc3ccc(CCCCn4ccnn4)cc3)co2)cc1 [mubritinib]
In short: as §1

[6] = compound: NC(=O)Nc1cc(-c2cccc(F)c2)sc1C(=O)N[C@H]1CCCNC1
In short: as §1

[7] = compound: NC(=O)c1cnc(N[C@@H]2CCCC[C@@H]2N)nc1Nc1cccc(-n2nccn2)c1
In short: as §1

[8] = compound: NC1(c2ccc(-c3nc4ccn5c(=O)[nH]nc5c4cc3-c3ccccc3)cc2)CCC1
In short: as §1

[9] = compound: NCC(=O)Nc1ccc(-n2nc(C(F)(F)F)cc2-c2ccc3c(ccc4ccccc43)c2)cc1
In short: as §1

entinostat = compound: Nc1ccccc1NC(=O)c1ccc(CNC(=O)OCc2cccnc2)cc1 [entinostat]
In short: as §1

vorinostat = compound: O=C(CCCCCCC(=O)Nc1ccccc1)NO [vorinostat]
In short: as §1

citarinostat = compound: O=C(CCCCCCNC(=O)c1cnc(N(c2ccccc2)c2ccccc2Cl)nc1)NO [citarinostat]
In short: as §1

silmitasertib = compound: O=C(O)c1ccc2c(c1)nc(Nc1cccc(Cl)c1)c1ccncc12 [silmitasertib]
In short: as §1

[10] = compound: O=C1NC(=O)C(c2cnc3ccccn23)=C1c1cn2c3c(cc(F)cc13)CN(C(=O)N1CCCCC1)CC2
In short: as §1

[11] = compound: c1cc(OCCN2CCCCC2)cc(-c2n[nH]c3ccc(-c4nnc[nH]4)cc23)c1
In short: as §1

UniProt Q9H4A3, sequence (Q9H4A3 whole entry, looked up): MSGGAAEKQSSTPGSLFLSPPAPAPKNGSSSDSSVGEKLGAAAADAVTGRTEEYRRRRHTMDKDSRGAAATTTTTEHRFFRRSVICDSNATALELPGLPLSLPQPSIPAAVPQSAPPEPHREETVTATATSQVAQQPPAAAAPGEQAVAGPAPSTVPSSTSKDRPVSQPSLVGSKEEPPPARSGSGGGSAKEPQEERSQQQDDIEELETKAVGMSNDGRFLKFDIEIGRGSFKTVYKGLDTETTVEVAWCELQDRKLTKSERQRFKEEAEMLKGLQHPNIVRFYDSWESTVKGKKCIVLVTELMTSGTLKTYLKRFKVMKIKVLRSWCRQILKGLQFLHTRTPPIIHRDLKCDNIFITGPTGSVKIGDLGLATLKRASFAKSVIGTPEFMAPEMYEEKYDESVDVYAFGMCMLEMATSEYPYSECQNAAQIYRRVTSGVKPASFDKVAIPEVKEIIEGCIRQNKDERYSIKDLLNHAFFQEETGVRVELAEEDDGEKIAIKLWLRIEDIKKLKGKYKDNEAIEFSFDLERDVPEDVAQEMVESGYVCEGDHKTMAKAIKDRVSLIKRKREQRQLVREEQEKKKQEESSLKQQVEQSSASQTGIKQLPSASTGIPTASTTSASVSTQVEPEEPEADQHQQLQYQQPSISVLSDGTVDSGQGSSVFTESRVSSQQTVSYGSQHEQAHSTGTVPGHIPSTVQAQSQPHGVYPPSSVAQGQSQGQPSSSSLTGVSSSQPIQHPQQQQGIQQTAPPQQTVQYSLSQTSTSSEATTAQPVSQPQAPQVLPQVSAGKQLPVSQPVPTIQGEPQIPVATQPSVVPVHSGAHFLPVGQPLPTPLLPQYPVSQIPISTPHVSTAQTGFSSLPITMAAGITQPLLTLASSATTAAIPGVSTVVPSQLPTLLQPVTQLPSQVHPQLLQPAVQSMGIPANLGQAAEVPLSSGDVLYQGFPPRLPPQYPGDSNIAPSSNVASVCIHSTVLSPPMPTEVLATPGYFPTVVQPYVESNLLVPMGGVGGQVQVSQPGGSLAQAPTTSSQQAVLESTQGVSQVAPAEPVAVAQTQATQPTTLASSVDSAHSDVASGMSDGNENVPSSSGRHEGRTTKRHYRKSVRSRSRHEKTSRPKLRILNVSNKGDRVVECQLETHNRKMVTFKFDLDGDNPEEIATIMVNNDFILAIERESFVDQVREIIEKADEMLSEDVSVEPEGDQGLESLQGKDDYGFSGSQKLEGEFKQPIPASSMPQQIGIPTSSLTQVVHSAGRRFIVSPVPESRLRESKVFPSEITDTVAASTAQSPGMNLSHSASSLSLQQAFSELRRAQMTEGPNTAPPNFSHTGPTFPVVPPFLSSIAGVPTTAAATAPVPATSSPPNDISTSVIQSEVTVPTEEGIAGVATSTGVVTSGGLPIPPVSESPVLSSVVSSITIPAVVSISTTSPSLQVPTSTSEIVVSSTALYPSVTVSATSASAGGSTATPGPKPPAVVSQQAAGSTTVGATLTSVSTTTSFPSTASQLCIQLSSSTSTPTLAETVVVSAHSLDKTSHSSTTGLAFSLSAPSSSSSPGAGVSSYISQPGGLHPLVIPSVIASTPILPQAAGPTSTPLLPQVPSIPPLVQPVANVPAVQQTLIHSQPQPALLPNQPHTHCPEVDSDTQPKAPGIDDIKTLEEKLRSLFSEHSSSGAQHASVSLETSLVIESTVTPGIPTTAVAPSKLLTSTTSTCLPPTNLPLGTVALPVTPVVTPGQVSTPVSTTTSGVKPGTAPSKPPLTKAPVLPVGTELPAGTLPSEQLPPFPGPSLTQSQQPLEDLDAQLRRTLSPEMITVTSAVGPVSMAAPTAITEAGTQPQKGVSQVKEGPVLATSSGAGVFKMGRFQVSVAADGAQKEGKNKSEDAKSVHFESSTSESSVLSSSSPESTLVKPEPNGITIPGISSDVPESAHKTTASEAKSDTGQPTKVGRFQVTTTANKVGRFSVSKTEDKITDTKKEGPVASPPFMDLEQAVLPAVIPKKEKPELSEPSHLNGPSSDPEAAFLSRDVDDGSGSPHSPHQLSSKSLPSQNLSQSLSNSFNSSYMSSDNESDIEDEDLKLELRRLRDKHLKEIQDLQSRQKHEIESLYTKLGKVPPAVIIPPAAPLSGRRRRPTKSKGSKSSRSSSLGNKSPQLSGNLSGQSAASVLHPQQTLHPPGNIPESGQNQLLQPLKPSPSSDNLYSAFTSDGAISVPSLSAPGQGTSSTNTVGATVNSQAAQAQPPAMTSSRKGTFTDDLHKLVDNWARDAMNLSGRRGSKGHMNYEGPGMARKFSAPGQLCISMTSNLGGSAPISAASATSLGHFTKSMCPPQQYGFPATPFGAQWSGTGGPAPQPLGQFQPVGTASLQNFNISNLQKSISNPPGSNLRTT
UniProt Q53S58, sequence (Q53S58 whole entry, looked up): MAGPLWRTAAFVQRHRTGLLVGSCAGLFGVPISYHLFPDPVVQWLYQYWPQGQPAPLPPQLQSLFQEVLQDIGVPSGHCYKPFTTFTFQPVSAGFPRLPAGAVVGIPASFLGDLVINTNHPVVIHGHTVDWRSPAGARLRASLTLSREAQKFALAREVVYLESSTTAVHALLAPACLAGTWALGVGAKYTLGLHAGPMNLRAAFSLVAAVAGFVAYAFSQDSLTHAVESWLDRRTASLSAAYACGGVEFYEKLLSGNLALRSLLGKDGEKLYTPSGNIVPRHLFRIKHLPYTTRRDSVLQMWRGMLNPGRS
UniProt P43897, sequence (P43897 whole entry, looked up): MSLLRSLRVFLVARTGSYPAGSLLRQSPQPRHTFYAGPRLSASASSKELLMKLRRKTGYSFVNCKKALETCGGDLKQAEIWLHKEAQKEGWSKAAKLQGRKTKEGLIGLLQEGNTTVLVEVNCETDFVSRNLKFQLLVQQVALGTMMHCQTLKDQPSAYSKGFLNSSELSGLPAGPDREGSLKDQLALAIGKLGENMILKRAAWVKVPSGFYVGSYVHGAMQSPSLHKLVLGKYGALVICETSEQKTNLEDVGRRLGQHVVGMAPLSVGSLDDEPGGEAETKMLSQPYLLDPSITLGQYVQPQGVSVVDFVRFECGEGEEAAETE
UniProt Q96AX1, sequence (Q96AX1 whole entry, looked up): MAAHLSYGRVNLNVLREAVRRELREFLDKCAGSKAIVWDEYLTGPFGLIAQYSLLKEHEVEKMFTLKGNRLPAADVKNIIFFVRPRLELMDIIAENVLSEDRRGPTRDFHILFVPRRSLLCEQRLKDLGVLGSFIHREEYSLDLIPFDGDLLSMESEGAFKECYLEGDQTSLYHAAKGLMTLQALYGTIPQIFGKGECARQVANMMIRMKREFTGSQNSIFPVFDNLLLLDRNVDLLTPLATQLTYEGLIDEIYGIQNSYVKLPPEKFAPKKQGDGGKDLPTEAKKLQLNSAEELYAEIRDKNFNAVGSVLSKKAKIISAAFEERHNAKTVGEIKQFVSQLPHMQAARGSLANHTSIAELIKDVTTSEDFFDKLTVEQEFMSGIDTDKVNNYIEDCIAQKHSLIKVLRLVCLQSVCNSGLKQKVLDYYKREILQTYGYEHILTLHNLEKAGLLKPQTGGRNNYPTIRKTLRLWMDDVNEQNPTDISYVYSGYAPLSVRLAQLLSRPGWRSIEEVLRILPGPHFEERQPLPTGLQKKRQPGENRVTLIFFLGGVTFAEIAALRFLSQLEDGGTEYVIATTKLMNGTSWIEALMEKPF
UniProt O60701, sequence (O60701 whole entry, looked up): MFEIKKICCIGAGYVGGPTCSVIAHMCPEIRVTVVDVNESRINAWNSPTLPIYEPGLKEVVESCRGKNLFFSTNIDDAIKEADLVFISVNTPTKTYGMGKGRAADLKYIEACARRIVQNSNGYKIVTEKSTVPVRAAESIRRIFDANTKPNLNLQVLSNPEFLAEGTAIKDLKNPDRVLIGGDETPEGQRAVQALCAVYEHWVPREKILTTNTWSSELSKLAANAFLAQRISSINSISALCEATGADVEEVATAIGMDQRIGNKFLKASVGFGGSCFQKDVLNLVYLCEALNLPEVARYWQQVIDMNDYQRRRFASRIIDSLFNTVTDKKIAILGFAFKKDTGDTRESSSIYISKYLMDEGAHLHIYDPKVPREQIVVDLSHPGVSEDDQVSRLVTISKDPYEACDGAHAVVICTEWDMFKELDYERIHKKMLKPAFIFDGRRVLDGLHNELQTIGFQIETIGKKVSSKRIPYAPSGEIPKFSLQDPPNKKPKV
UniProt Q86SZ2, sequence (Q86SZ2 whole entry, looked up): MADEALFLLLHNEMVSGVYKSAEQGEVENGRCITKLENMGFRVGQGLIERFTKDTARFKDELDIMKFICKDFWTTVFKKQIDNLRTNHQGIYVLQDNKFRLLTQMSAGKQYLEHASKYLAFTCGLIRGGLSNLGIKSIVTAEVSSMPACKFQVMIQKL
UniProt Q8WVY7, sequence (Q8WVY7 whole entry, looked up): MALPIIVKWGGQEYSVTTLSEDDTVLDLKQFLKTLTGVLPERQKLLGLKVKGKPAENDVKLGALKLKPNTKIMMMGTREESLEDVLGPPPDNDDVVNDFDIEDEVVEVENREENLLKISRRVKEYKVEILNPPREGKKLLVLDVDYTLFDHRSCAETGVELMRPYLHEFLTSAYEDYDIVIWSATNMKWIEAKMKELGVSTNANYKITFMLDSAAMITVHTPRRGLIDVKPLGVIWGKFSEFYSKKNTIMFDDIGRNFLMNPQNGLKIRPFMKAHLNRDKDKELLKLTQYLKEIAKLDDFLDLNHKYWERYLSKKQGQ
UniProt Q8N4H5, sequence (Q8N4H5 whole entry, looked up): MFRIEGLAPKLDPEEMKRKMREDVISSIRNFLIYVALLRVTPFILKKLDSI
UniProt O43396, sequence (O43396 whole entry, looked up): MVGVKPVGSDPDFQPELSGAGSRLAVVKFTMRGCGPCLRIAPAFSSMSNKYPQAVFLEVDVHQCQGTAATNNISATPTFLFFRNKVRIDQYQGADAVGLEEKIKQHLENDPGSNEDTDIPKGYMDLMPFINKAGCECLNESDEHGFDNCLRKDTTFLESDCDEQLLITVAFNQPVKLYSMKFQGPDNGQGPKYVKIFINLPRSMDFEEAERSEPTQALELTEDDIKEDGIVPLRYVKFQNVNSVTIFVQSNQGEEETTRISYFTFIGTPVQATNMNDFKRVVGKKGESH

Target	log2 fold change (bafetinib)	log2 fold change [1]	log2 fold change (nilotinib)	log2 fold change [2]	log2 fold change (dasatinib)	log2 fold change [3]	log2 fold change [4]	log2 fold change [5]	log2 fold change (tipifarnib)	log2 fold change (mubritinib)	log2 fold change [6]	log2 fold change [7]	log2 fold change [8]	log2 fold change [9]	log2 fold change (entinostat)	log2 fold change (vorinostat)	log2 fold change (citarinostat)	log2 fold change (silmitasertib)	log2 fold change [10]	log2 fold change [11]
TXNL1 (UniProt O43396)	0.04	0.005	-0.035	-0.006	-0.074	0.008	-0.004	-0.035	-0.06	0.057	-0.048	-0.013	-0.084	-0.015	0.028	0.018	0.087	0.074	-0.004	-0.03
TSFM (UniProt P43897)	0.091	-0.087	0.062	-0.217	-0.143	0.039	0.033	0.033	0.013	-0.36 (active)	-0.068	0.03	-0.05	-0.076	0.162	0.016	0.181	0.11	-0.043	0
TTI1 (UniProt O43156)	-0.006	0.165	-0.036	-0.102	-0.076	0.039	0.085	0	-0.103	0.095	-0.079	-0.093	-0.181	-0.022	0	0.142	0.028	0.062	0.057	-0.099
TRAPPC6B (UniProt Q86SZ2)	-0.005	-0.024	-0.008	-0.027	-0.042	0.021	0.024	0.04	-0.028	0.045	0.025	0.016	-0.025	0.007	0.066	0.013	0.046	0.001	0.143	-0.058
XRCC5 (UniProt P13010)	0.083	0.07	-0.12	-0.405	-0.118	-0.243	0.105	0.123	-0.082	-0.014	-0.024	-0.172	-0.122	-0.058	0.155	0.151	0.163	0.019	-0.096	-0.041
UHRF1BP1L (UniProt A0JNW5)	0.055	-0.002	0.105	0.005	-0.003	-0.029	0.036	0.038	-0.065	0.007	-0.004	-0.017	-0.028	0.055	-0.024	-0.035	-0.032	0.015	-0.052	-0.013
USP24 (UniProt Q9UPU5)	0.037	0.034	0.096	0.007	-0.098	0.09	0.144	0.105	-0.072	0.056	0.18	0.079	-0.053	0.07	-0.095	-0.012	0.012	0.188	-0.2	0.11
UGDH (UniProt O60701)	0.018	0.062	-0.045	-0.377 (active)	-0.043	-0.24	0.151	0.09	-0.034	0.202	-0.062	-0.124	-0.033	-0.095	0.064	-0.027	0.145	-0.102	-0.31 (active)	0
UBAP2L isoform 1 (UniProt Q14157)	-0.006	-0.043	0.013	-0.134	0.058	-0.056	0.064	0.034	0.076	0.07	0.071	0.076	-0.064	0.039	-0.043	0.041	-0.022	-0.031	-0.012	0.03
VPS50 (UniProt Q96JG6)	0.017	0.088	-0.074	-0.077	-0.257 (active)	0.038	-0.019	-0.035	-0.066	0.045	0.003	-0.073	-0.11	-0.046	0.06	0.099	0.068	0.06	0.037	0.003
VPS33A (UniProt Q96AX1)	-0.066	0.091	-0.071	-0.124	-0.123	-0.039	-0.019	-0.094	-0.064	0.098	0.012	-0.121	-0.191	-0.084	0.05	0.051	0.063	0.019	0.029	-0.059
WNK1 isoform 7 (UniProt Q9H4A3)	-0.038	0.046	-0.029	-0.071	0.102	0.022	0.178	-0.022	-0.022	0.036	0.002	0.001	-0.037	-0.042	0.008	-0.05	0.009	-0.062	-0.01	-0.063
UBLCP1 (UniProt Q8WVY7)	0.016	-0.034	-0.101	0.074	-0.063	0.116	-0.052	0.006	-0.072	0.155	-0.084	-0.009	-0.165	-0.048	0.122	0	0.085	0.049	-0.142	0.035
TMEM161B (UniProt Q8NDZ6)	-0.01	0.073	-0.148	-0.018	-0.273 (active)	-0.046	-0.08	0.103	-0.043	0.036	-0.056	0.029	-0.017	-0.073	0.041	0.097	0.036	-0.011	0.003	-0.03
TMEM177 (UniProt Q53S58)	-0.123	0.054	-0.001	-0.005	-0.045	0.023	-0.019	0.016	0.004	0.026	-0.014	-0.008	-0.043	0.347 (active)	-0.021	-0.048	0.068	-0.019	0.048	-0.042
TOMM5 isoform 2 (UniProt Q8N4H5)	-0.141	-0.114	0.079	0.004	-0.004	-0.079	0.062	0.217	0.107	0.038	-0.053	0.002	-0.083	0.084	0.067	-0.117	0.039	-0.043	-0.158	0.099
